# The list is not random: actives were taken first. Their share in the collection is about 9.9%.
# Tau fluor counter: counter-screen for tau fibril formation inhibitors. tau K18 P301L Alexa594 fluorescence, heparin fibrillization. actives 0.93% (n = 280,000). Potency, µM (doses to about 57.7 µM), for the others: top-dose activity change, negative = decrease. AID 1463; active = well fitted curve in the direction sought with a large enough effect; inconclusive = small, poorly fitted or top-dose-only effect, or another doubt; inactive = no such curve, though single readings can be large; an effect the other way counts as inactive or inconclusive; also: nearly all actives have a fitted effect of over 55% in size
#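 Human K18 P301L tau (15 uM unlabeled plus 0.24 uM Alexa 594-labeled, final) in 100 mM sodium acetate pH 7 was mixed with compound and 20 uM heparin and incubated 6 hr at 37 C.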
# ALDH1A1 block: inhibitors of human aldehyde dehydrogenase 1A1. P00352. Purified ALDH1A1, NADH fluorescence, propionaldehyde substrate. Potency, µM (highest dose often 75.3 µM), inactives show at the top dose activity, negative = inhibition, usual class: inhibitors. actives 7.3% (n = 220,000). AID 1030;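 also: plate controls were no enzyme wells and a reference inhibitor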
# HPGD block: HPGD (human) dehydrogenase inhibition; P15428; purified HPGD, NADH fluorescence kinetic, PGE2 substrate; Potency, µM, without a hit: top-dose activity change, negative = inhibition, most hits filed as inhibitors; actives 4.3% (n = 150,000); AID 894
# Target sequence (P15428 whole entry, looked up): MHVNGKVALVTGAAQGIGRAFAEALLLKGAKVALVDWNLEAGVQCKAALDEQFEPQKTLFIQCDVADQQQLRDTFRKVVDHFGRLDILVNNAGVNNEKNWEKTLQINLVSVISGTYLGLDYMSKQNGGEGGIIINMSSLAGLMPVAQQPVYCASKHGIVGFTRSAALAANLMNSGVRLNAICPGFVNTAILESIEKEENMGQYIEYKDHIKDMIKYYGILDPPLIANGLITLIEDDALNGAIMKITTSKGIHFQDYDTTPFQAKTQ
#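 NADH formation kinetics: reaction with 30 uM PGE2 and 1 mM NAD+ (final), 20 nM enzyme, Tris-HCl pH 8 with Tween 20, after 15 min compound preincubation at room temperature. Fluorescence change, last versus first of five reads.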
# Tau fibril FP: tau fibrillization inhibition (FP); P10636; K18 P301L tau heparin fibrillization, Alexa594 FP, 6 h; Potency, µM (doses to about 57.7 µM), for inactives: at the top dose activity, negative = inhibition, most hits filed as inhibitors; actives 0.39% (n = 280,000); active = well fitted curve in the direction sought with a large enough effect; inconclusive = small, poorly fitted or top-dose-only effect, or another doubt; inactive = no such curve, though single readings can be large; an effect the other way counts as inactive or inconclusive; also: nearly all actives have a fitted effect of over 55% in size
# Target sequence (P10636 561-689 P618L limits assumed): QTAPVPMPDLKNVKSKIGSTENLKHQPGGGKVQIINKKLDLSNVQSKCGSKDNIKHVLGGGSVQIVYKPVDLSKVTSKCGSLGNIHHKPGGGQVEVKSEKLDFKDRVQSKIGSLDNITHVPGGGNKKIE
#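 K18 P301L tau (15 uM unlabeled/0.24 uM Alexa 594-labeled, final) + compound + heparin 20 uM final; 100 mM NaOAc pH 7; 6 hr 37 C; ThT 30 uM final added, 1 hr RT; FP ex 555/em 632 nm.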
# KDM4E inh: blocks human JMJD2E demethylase activity. B2RXH2. JMJD2E catalytic domain, FDH-coupled NADH fluorescence (FDH is formaldehyde dehydrogenase). Potency, µM (doses to about 57.1 µM), for the others: top-dose activity change, negative = inhibition, hits mostly inhibitors. actives 1.6% (n = 230,000). AID 2147;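 also: 0% = wells with enzyme and -100% = buffer wells without enzyme; nearly all actives have a fitted effect of over 50% in size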
# Target sequence (B2RXH2 1-337 limits assumed): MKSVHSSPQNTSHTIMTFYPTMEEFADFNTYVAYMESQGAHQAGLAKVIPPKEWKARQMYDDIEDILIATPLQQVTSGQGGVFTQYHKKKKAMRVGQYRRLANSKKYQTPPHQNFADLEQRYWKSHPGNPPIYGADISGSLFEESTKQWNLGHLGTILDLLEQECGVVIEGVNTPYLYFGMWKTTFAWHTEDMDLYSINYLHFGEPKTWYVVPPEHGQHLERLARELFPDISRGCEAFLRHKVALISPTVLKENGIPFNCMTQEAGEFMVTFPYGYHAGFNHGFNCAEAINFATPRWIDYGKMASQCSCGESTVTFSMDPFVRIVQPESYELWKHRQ
# Tau ThT inhib: inhibitors of human tau fibril formation, thioflavin T binding; Potency, µM (series often up to 57.4 µM), without a hit: at the highest dose activity, negative = inhibition, actives largely listed as inhibitors; P10636; actives 2.1% (n = 270,000); recombinant tau K18 P301L (four-repeat tau fragment), heparin-induced fibrillization, ThT fluorescence; active = well fitted curve in the direction sought with a large enough effect; inconclusive = small, poorly fitted or top-dose-only effect, or another doubt; inactive = no such curve, though single readings can be large; an effect the other way counts as inactive or inconclusive; also: nearly all actives have a fitted effect of over 55% in size
#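 Heparin-induced (20 uM) aggregation of recombinant human K18 P301L tau, 15 uM unlabeled with 0.24 uM labeled, pH 7 acetate buffer, 6 hr at 37 C with compound. Fibrils quantified by 30 uM ThT fluorescence after 1 hr ambient incubation.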
# * hit, by the source's call; ? = inconclusive; nt = not tested or not shown; ! = not confirmed by another sample; [ ] = dose if it differs, or a comment. Unless noted, calls follow the shape of the dose curve; as a rule, active = well fitted inhibition curve with a large enough effect (not every such curve was filed as active); inconclusive = small, poorly fitted or top-dose-only effect, or another doubt; inactive = no such curve, though single readings can be large or run the other way. Unless noted, % is scaled to controls: 0 for no effect and ±100 for the full control effect; potency is read from the fitted curve at half-maximal effect.
SMILES,Tau fluor counter,ALDH1A1 block,HPGD block,Tau fibril FP,KDM4E inh,Tau ThT inhib
C=CCN1CCc2cccc3c2C1Cc1ccc(O)c(O)c1-3 (configuration not stated),14.1µM*[quencher],?,?,?,?,14.1µM*
Cc1cc(OC(=O)c2ccco2)c2c3c(c(=O)oc2c1)CCCC3,-28.8%,14.1µM*,-10.9%,-7.8%,-4.7%,?
S=C1Nc2ccccc2Sc2ccccc21,-23.8%,10µM*,nt,-14.5%,-8.8%,-15.2%
[O-][Cl+]O,nt,3.3%,-9.3%,nt,nt,nt
CC/C(=C(\c1ccccc1)c1ccc(OCCN(C)C)cc1)c1ccc(O)cc1,nt,?,-9.7%,nt,nt,nt
NC(=O)c1ncn(C2OC(CO)C(O)C2O)n1 (configuration not stated),-0.6%,-9.8%,-12.6%,-3.8%,-2.3%,3.5%
O=C(O)C(C(=O)O)P(=S)(S)c1ccccc1 (configuration not stated),nt,8.3%[13.5 µM],-0.8%,nt,nt,nt
CN1CCc2cc(O)cc3c2C1Cc1ccc(O)c(O)c1-3 (configuration not stated),17.8µM*[quencher],?,?,39.8µM*,?,15.8µM*
CCCCC[C@@H](/C=C/C=C\CCCCCCCCCC(=O)O)OO,-1.0%,0.4%,-5.5%,-4.0%,6.4%,0.5%
Cc1ccc(Cl)cc1N1CCN(c2ncnc3c2nc2n3CCCC2)CC1,-13.8%,nt,nt,-12.9%,nt,?
Nc1ccccc1N=Cc1c(O)n(CCC2=CCCCC2)c(=O)[nH]c1=O,-15.0%,2.82µM*,nt,-0.2%,?,?
CCCCN1CCC(O)(c2ccccc2)C(C(=O)c2ccccc2)C1 (configuration not stated),-5.9%,0.112µM*,-22.3%,-1.8%,4.9%,-7.3%
Cc1ccccc1-n1c(/C=C/c2c(C)[nH]c3ccccc23)nc2ccccc2c1=O,3.98µM*[quencher],nt,nt,?,nt,?
COc1cc2cc(c1Cl)N(C)C(=O)C[C@H](OC(=O)C(C)C)[C@]1(C)O[C@@H]1[C@@H](C)[C@H]1C[C@](O)(NC(=O)O1)[C@@H](OC)/C=C\C=C(\C)C2,nt,0.1%[13.5 µM],-3.7%,nt,nt,nt
O=C(Cl)/C=C/C(=O)Cl,nt,16.1%,-1.0%,nt,nt,nt
CC(=O)Nc1ccccc1C(=O)OCc1ccc(C(=O)c2ccccc2)cc1,-14.9%,?,25.1µM*,9.4%,-2.4%,?
COC(=O)c1cc(NC(=O)Cn2nc(-c3ccccc3)c3c(c2=O)CCCC3)cc(C(=O)OC)c1,-25.6%,nt,nt,?,nt,0.5%
COc1ccc(C2=C(C(C)=O)Sc3nnc(-c4ccc(C)cc4)n3N2C(C)=O)cc1OC,?,nt,nt,-14.6%,nt,?
Cc1ccc(C(=O)NC(O)C(Cl)(Cl)Cl)cc1 (configuration not stated),-10.1%,0.4%,14.1µM*,-11.1%,-2.3%,-3.9%
CC(C)C(C)/C=C/C(C)C1CCC2C3=CC=C4CC(O)CCC4(C)C3CCC21C (configuration not stated),-21.4%,?,-10.9%,2.4%,-14.0%,?
O=c1[nH]c(=S)[nH]c(O)c1C(c1ccccn1)c1c(O)[nH]c(=S)[nH]c1=O,1.9%,?,nt,2.1%,?,-15.0%
CN(CCc1ccc(Cl)c(Cl)c1)[C@H]1CCCC[C@H]1N1CCCC1,-2.2%,25.1µM*,-2.7%,-3.9%,-15.1%,-7.7%
N#CC1(c2ccccc2)CCN(C2CC(=O)N(c3cccc(F)c3)C2=O)CC1 (configuration not stated),-8.7%,?,nt,-5.4%,3.3%,-3.6%
O=C(O)CNC(=O)[C@@H](CS)Cc1ccccc1,nt,?,7.94µM*,nt,-2.6%[25.5 µM],nt
COc1ccccc1NC(=O)CCn1cnc2onc(-c3ccc(F)cc3)c2c1=O,?,nt,nt,-8.8%,nt,-10.6%
SMILES,Tau fluor counter,ALDH1A1 block,HPGD block,Tau fibril FP,KDM4E inh,Tau ThT inhib
Cc1cccc(N2C(=O)/C(=C/c3ccc(CN(CCC#N)S(C)(=O)=O)o3)C(=O)NC2=S)c1,-20.6%,20µM*,22.4µM*,?,-21.4%,25.1µM*
CCSc1nnc([C@@H](N)Cc2ccccc2)o1,-2.0%,15µM*,-9.3%,7.0%,1.7%,7.7%
C[C@H]1CCC[C@H](O)CCCCCc2cc(O)cc(O)c2C(=O)O1,-19.8%,?,-3.2%,?,5.3%,-12.8%
C1C[C@@H]2CN(CCCN3CCOCC3)[C@@H](C1)O2,nt,11.4%[13.5 µM],-3.7%,nt,nt,nt
CCC#N,nt,?,-16.6%,nt,nt,nt
Cc1cc(OCC(=O)Nc2c(C)n(C)n(-c3ccccc3)c2=O)c2c3c(c(=O)oc2c1)CCC3,-4.6%,3.16µM*,?,-2.1%,?,-14.8%
CN1CCC(C)(O)C2CCCCC21 (configuration not stated),-5.3%,10µM*,nt,1.5%,8.2%,-0.1%
O=C(Cc1ccc(Cl)c(Cl)c1)N1CCCCC1CN1CCCC1 (configuration not stated),-9.1%,-1.2%,-9.0%,-3.8%,2.4%,-6.9%
CCCCC(CC)COC(=O)c1ccc(C(=O)OCC(CC)CCCC)c(C(=O)OCC(CC)CCCC)c1 (configuration not stated),nt,?,-5.9%,nt,nt,nt
CSc1nnc([C@@H](N)Cc2c[nH]c3ccccc23)o1,-7.8%,-0.1%,nt,-0.6%,4.47µM*,-6.3%
O=C(N/N=C/c1c(O)n(-c2ccccc2)c(=O)[nH]c1=O)c1ccncc1,-20.4%,?,?,-6.1%,?,?
CCCCCCCCCCCCC/C=C/[C@@H](O)[C@@H](N)COP(=O)(O)O,-2.4%,15.8%,-2.8%,-2.2%,-5.2%,-3.3%
Cc1cc(OC(=O)c2cccs2)c2c3c(c(=O)oc2c1)CCCC3,-24.3%,12.6µM*,-6.2%,-2.3%,-13.1%,?
COc1ccc(C(=O)C2CCCN(C3CSCCSC3)C2)c(C)c1 (configuration not stated),-11.1%,14.1µM*,nt,0.1%,-21.8%,-5.3%
COCCCNC(=O)c1c(N)n(Cc2ccco2)c2nc3ccccc3nc12,?,nt,nt,-2.4%,?,?
CC(=O)Nc1ccccc1C(=O)OCc1cccc(F)c1,-9.2%,-4.3%,nt,-5.1%,?,-4.4%
CCC(N)C(O)c1ccc(O)c(O)c1 (configuration not stated),-14.6%,-9.2%,-4.2%,-10.1%,14.1µM*,-21.4%
Cc1cc(NC(=O)CCl)no1,-1.5%,12.6µM*,nt,-1.7%,-3.8%,-4.6%
CCOC(=O)c1ccc(N2C(=O)CC(N3CCC(O)(c4ccc(Cl)cc4)CC3)C2=O)cc1 (configuration not stated),-5.4%,7.94µM*,-11.9%,0.4%,7.5%,-13.7%

# Source: PubChem (National Center for Advancing Translational Sciences (NCATS))
